# Source: PubChem
# DT40 TDP1 no CPT – qHTS for Inhibitors of human tyrosyl-DNA phosphodiesterase 1 (TDP1): qHTS in cells in absence of CPT. DT40 Tdp1-/- hTDP1 cells, no CPT, ATP luminescence, 48 h. Potency, µM (highest dose often 46.2 µM), inactives show top-dose activity change, negative = growth inhibition, most hits filed as inhibitors. hit rate 15% among 420,000. AID 686978, 2013; also: potency is read from the fitted curve at half-maximal effect; nearly all actives have a fitted effect of over 55% in size
#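 Compound effects on proliferation are scored in DT40 Tdp1-/-;hTDP1 cells in the absence of CPT. ATP levels (CellTiter-Glo luminescence) are recorded after a ≥48 hr, 37 °C incubation.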
# DT40 TDP1 CPT – growth inhibition of DT40 Tdp1-/-;hTDP1 cells with camptothecin (screen for TDP1 inhibitors) | chicken DT40 Tdp1-/-;hTDP1 cells + 20 nM CPT, ATP luminescence, 48 h | hit rate 12% among 420,000 | Potency, µM (series often up to 46.2 µM), without a hit: at the top dose activity change, negative = growth inhibition, most hits filed as inhibitors; also: potency is read from the fitted curve at half-maximal effect; nearly all actives have a fitted effect of over 55% in size
#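 Chicken DT40 Tdp1-/- cells complemented with human TDP1, 400 cells/well, exposed to compounds plus 20 nM camptothecin for at least 48 h at 37 C; viability read as ATP content by CellTiter-Glo luminescence.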
# HT1080-NT tox – kills 2HG-producing HT-1080-NT fibrosarcoma cells; HT-1080-NT fibrosarcoma viability, CellTiter-Glo ATP luminescence, 48 h; Potency, µM (series often up to 46.1 µM), inactives show at the highest dose activity, negative = less viability, hits mostly cytotoxic; hit rate 1.6% among 360,000; AID 686970;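 also: NT is the 2HG producing partner of a matched IDH1 knockdown line; potency is read from the fitted curve at half-maximal effect; 0% = DMSO-treated cells and -100% = media-only wells without cells; nearly all actives have a fitted effect of over 55% in size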
#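 HT-1080-NT fibrosarcoma cells (2HG-overproducing), 750 cells/well in RPMI with 5% FBS, dosed after 2 h and incubated 48 h at 37C. CellTiter-Glo luminescence normalized to DMSO and no-cell wells; concentration-response curves fitted and classed.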
# IL1B secr inh – inflammasome signaling inhibition, IL-1 beta readout; THP-1 LPS/ATP IL-1B secretion, AlphaLISA, 16 h; active compounds read low; activity change, % at 57.5 µM; hit rate 4.7% among 360,000; AID 743279; in the data active = activity change below about -50%; inconclusive = mostly about -30% to -49%
#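 THP-1 cells pretreated 1 hr with compounds (up to 57.5 uM final), then stimulated with LPS (250 ng/mL final) plus ATP (1.25 mM final); secreted IL-1B measured by AlphaLISA after 16 hr, decreased signal indicating inhibition.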
# HT1080 IDH1KD tx – kills HT-1080 cells with IDH1 knockdown; HT-1080 IDH1 knockdown viability, ATP luminescence, 48 h; Potency, µM (top dose mostly 46.1 µM), for inactives: top-dose activity, negative = toxicity, hits mostly cytotoxic; hit rate 2% among 360,000;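 also: potency is read from the fitted curve at half-maximal effect; 0% = DMSO wells and -100% = cell-free medium wells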
#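 Cytotoxicity counter-line: IDH1KD HT-1080, 48 h, CellTiter-Glo. Curves classed by r2, magnitude and activity.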
# An asterisk follows results filed as active; u = inconclusive; x = no result given. Most compounds without a hit are left out; they make up all but 19% or so of the library. Unless noted, calls follow the shape of the dose curve; as a rule, active = well fitted curve in the direction sought with a large enough effect; inconclusive = small, poorly fitted or top-dose-only effect, or another doubt; inactive = no such curve, though single readings can be large; an effect the other way counts as inactive or inconclusive. Unless noted, % is scaled to controls: 0 for no effect and ±100 for the full control effect.
SMILES,DT40 TDP1 no CPT,DT40 TDP1 CPT,HT1080-NT tox,IL1B secr inh,HT1080 IDH1KD tx
CCOC(=O)c1c(NC(=O)C2c3ccccc3Oc3ccccc32)sc(C(=O)N(CC)CC)c1C,23µM*,18µM*,-9%,-19,-11%
Cc1noc(C)c1NC(=O)N(C)C[C@H]1Oc2ccc(NS(=O)(=O)c3ccc(F)cc3)cc2C(=O)N([C@H](C)CO)C[C@@H]1C,-2%,-15%,18%,13,12%
C=CCC[C@H](Cc1ccc(F)cc1)C(=O)OC[C@@H](C)NC(=O)[C@H](CC=C)CC(=O)N(CCO)Cc1ccccc1,18µM*,15µM*,0%,0,-2%
COc1cc2ccccc2cc1C(=O)N(CCN(C)C)c1nc2c(OC)ccc(OC)c2s1,u,u,16µM*,-53*,u
CCc1ccc(C(O)c2ncc(-c3cccc(OC)c3)[nH]2)cc1 (stereo unspecified),9.2µM*,u,-2%,17,-27%
CC(C)(C)n1cnc2cc(NC(=O)c3cccs3)ccc21,23µM*,u,-2%,-70*,0%
CSc1ccccc1C(=O)N1CCC(n2nccc2NC(=O)C(C)(C)C)CC1,-18%,-24%,14%,13,7%
Cc1ccc(NS(=O)(=O)c2cccc([N+](=O)[O-])c2)nc1,-29%,-8%,19%,-7,-5%
O=C(Nc1ccc(N2CCCC2)c(S(=O)(=O)Nc2cccc(C(F)(F)F)c2)c1)c1cccs1,15µM*,u,-28%,u,-26%
NC(=O)NC(=O)CSc1nc(C2CCCCC2)n(-c2ccccc2)n1,u,-8%,2%,-2,-4%
CCCCNS(=O)(=O)c1ccc(NC(=O)Cc2ccc(OC)cc2)cc1,7.3µM*,13µM*,-1%,36,-9%
O=C(O)/C=C/C(=O)Nc1ccc(SC(F)(F)C(F)(F)C(F)(F)F)cc1,-14%,-17%,-29%,-54*,-25%
COc1cc2sc3ccc(-c4ccc(CN5CCOCC5)cc4)cc3c(=O)c2cc1OC,13µM*,18µM*,20%,-3,19%
COC(=O)c1ccc(NS(=O)(=O)c2cc3c4c(c2)CCC(=O)N4CCC3)cc1,u,u,-2%,7,-5%
CC(=O)Nc1ccc(CC(=O)NCCC(c2ccccc2)c2ccccc2)cc1,18µM*,16µM*,26µM*,1,33µM*
Cc1ccc(N(CC(=O)NCc2ccc(F)cc2)C(=O)c2csnn2)cc1C,-4%,u,1%,-2,1%
COCC(C)n1c(C)cc(C(=O)COC(=O)c2nn(C)c(=O)c3ccccc23)c1C (stereo unspecified),u,u,-1%,13,5%
COc1ccc2[nH]cc(CCNc3nc(-c4ccc(C(=O)N(C)C)cc4)nc4ccccc34)c2c1,7.3µM*,21µM*,x,x,x
CCc1nn(CCCC(=O)N2CCN(c3cccc(OC)c3)CC2)c(=O)c2cc3occc3n12,-27%,-19%,x,x,x
Cc1nc(CN(C)C(=O)c2ccccc2OC2CCN(S(C)(=O)=O)CC2)cs1,-18%,1%,10%,3,14%
Cc1ccc(C2=C(O)c3ccccc3C(=O)C2=O)cc1,-11%,-29%,0%,11,-20%
O=C(C1CCCCC1)N1C[C@@H](O)[C@H](n2cc(-c3ccc(F)cc3)nn2)C[C@@H]1c1ccc(Cl)cc1,u,u,u,-12,u
COC(=O)Cc1cc(=O)n2[nH]c(C)c(-c3ccccc3)c2n1,-6%,3%,-1%,-1,13%
CN1CCN(CCNC(=O)c2ccc3nc(-c4ccc(F)cc4)c(-c4ccc(F)cc4)nc3c2)CC1,u,u,18µM*,-53*,23µM*
COc1ccc(Cl)cc1NC(=O)COC(=O)c1cc(C)oc1C,3.3µM*,u,-2%,-28,5%
Cc1c(NC(=O)c2ccco2)cccc1C(=O)NN1C(=O)c2ccccc2C1=O,-22%,-10%,20%,0,0%
Cc1cccc(N(CC(=O)NC(C)C)C(=O)c2ccc(N3CCCC3)nc2)c1,-11%,-2%,1%,-15,4%
